Our source for the Potency and max response values is PubChem BioAssay (Tox21).

The nature of assay [1]: qHTS RealTime-Glo MT Cell Viability Assay in HepG2 cells - 8 hour (AID 1224873). Note: nearly all actives have a fitted effect of over 55% in size. Note: potency is the fitted concentration of half-maximal effect. The gist of the method: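 HepG2 cells (600/well) mixed with RealTime-Glo MT reagent, settled 5 h at 37 C/5% CO2 before compound addition. Nonlytic NanoLuc luminescence from viable-cell prosubstrate reduction read repeatedly during 40 h treatment at 37 C.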
On the technique in general: Quantitative high-throughput screening tests each substance at several concentrations.

Assay [2] in a line: qHTS RealTime-Glo MT Cell Viability Assay in HEK293 cells - 40 hour (AID 1224874). Note: nearly all actives have a fitted effect of over 50% in size. Note: potency is the fitted concentration of half-maximal effect. Conditions: RealTime-Glo luminescence; max response: stronger effect = lower value. Put shortly:
(§1)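 Measured as luminescence from the same continuously cultured HEK293 wells at successive time points (0, 8, 16, 24, 32, 40 h) after compound addition. Reagent present from seeding; dosing at 5 h; incubation 37 C.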

Assay [3] in a line: A CellTox Green Cytotoxicity Assay to monitor cytotoxicity in HEK293 cells - 24 hour (AID 1224875). Note: nearly all actives have a fitted effect of over 45% in size. Note: potency is the fitted concentration of half-maximal effect. Put shortly:
(§2)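 Homogeneous no-lysis format: HEK293 cell suspension mixed with CellTox Green reagent, seeded, incubated 5 h at 37 C/5% CO2, then dosed by pintool with compound in DMSO.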

Assay [4] in a line: A CellTox Green Cytotoxicity Assay to monitor cytotoxicity in HepG2 cells - 16 hour (AID 1224876). Note: nearly all actives have a fitted effect of over 45% in size. Note: potency is the fitted concentration of half-maximal effect. Put shortly: (§3)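 Fluorescent DNA-binding dye, 600 HepG2 cells/well, 5 h preincubation then compound in DMSO; same plates read at 0–40 h, 37 C.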
Assay [5] in a line: qHTS RealTime-Glo MT Cell Viability Assay in HepG2 cells - 32 hour (AID 1224877). Note: nearly all actives have a fitted effect of over 55% in size. Note: potency is the fitted concentration of half-maximal effect. The gist of the method:
(§4)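 Real-time, nonlytic viability: 600 HepG2 cells/well mixed with NanoLuc enzyme plus prosubstrate; 5 h settle, compound (DMSO) added by pintool; luminescence monitored over 40 h at 37 C.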

Assay [6] in a line: A CellTox Green Cytotoxicity Assay to monitor cytotoxicity in HepG2 cells - 24 hour (AID 1224878). Note: nearly all actives have a fitted effect of over 45% in size. Note: potency is the fitted concentration of half-maximal effect. Put shortly: as §3
Assay [7] is described as follows: A CellTox Green Cytotoxicity Assay to monitor cytotoxicity in HepG2 cells - 40 hour (AID 1224879). Note: nearly all actives have a fitted effect of over 40% in size. Note: potency is the fitted concentration of half-maximal effect. The gist of the method: as §3
Assay [8] can be described thus: qHTS RealTime-Glo MT Cell Viability Assay in HEK293 cells - 0 hour (AID 1224880). Note: top concentration of the series differs between compounds; nearly all actives have a fitted effect of over 45% in size. The gist of the method: as §1
Assay [9] is described as follows: A CellTox Green Cytotoxicity Assay to monitor cytotoxicity in HEK293 cells - 32 hour (AID 1224881). Note: nearly all actives have a fitted effect of over 40% in size. Note: potency is the fitted concentration of half-maximal effect. The gist of the method: as §2
Assay [10] is described as follows: A CellTox Green Cytotoxicity Assay to monitor cytotoxicity in HepG2 cells - 0 hour (AID 1224882). Note: nearly all actives have a fitted effect of over 35% in size. The gist of the method: as §3
Assay [11] is described as follows: A CellTox Green Cytotoxicity Assay to monitor cytotoxicity in HepG2 cells - 32 hour (AID 1224883). Note: nearly all actives have a fitted effect of over 50% in size. Note: potency is the fitted concentration of half-maximal effect. Put shortly: as §3
Assay [12] in a line: A CellTox Green Cytotoxicity Assay to monitor cytotoxicity in HEK293 cells - 8 hour (AID 1224884). Note: nearly all actives have a fitted effect of over 35% in size. Note: potency is the fitted concentration of half-maximal effect. Put shortly: as §2
Assay [13] can be described thus: qHTS RealTime-Glo MT Cell Viability Assay in HepG2 cells - 16 hour (AID 1224885). Note: nearly all actives have a fitted effect of over 50% in size. Note: potency is the fitted concentration of half-maximal effect. The gist of the method:
as §4

Assay [14] is described as follows: qHTS RealTime-Glo MT Cell Viability Assay in HEK293 cells - 24 hour (AID 1224886). Note: nearly all actives have a fitted effect of over 50% in size. Note: potency is the fitted concentration of half-maximal effect. The gist of the method:
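Cells + reagent dispensed (600 cells/well, HEK293) → 5 h at 37 C/5% CO2 → 23 nL compound in DMSO pinned → 40 h at 37 C → luminescence read at 0, 8, 16, 24, 32, 40 h.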

Assay [15] is described as follows: qHTS RealTime-Glo MT Cell Viability Assay in HEK293 cells - 8 hour (AID 1224887). Note: nearly all actives have a fitted effect of over 50% in size. Note: potency is the fitted concentration of half-maximal effect. Put shortly: as §1
Assay [16] can be described thus: qHTS RealTime-Glo MT Cell Viability Assay in HepG2 cells - 0 hour (AID 1224889). Note: nearly all actives have a fitted effect of over 50% in size. Put shortly: as §4
A short description of assay [17]: A CellTox Green Cytotoxicity Assay to monitor cytotoxicity in HepG2 cells - 8 hour (AID 1224890). Note: nearly all actives have a fitted effect of over 45% in size. Note: potency is the fitted concentration of half-maximal effect. Put shortly: as §3
A short description of assay [18]: qHTS assay to identify small molecule antagonists of the estrogen receptor alpha (ER-alpha) signaling pathway using the BG1 cell line in the presence of 0.1 nM 17-beta-estradiol - cell viability counter screen (AID 1259241). Note: nearly all actives have a fitted effect of over 40% in size. Put shortly:
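VM7Luc4E2 cells (endogenous ER-alpha, 4×ERE-luciferase), hormone-starved 5 days in charcoal-stripped FBS, were treated with compounds plus 0.1 nM 17beta-estradiol for 22 hr at 37C; viability read in same wells as CellTiter-Fluor live-cell protease fluorescence.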

Assay [19] in a line: qHTS assay to identify small molecule antagonists of the androgen receptor (AR) signaling pathway using the MDA cell line in the presence of 0.5 nM R1881 - cell viability counter screen (AID 1259242). Note: nearly all actives have a fitted effect of over 45% in size. Note: potency is the fitted concentration of half-maximal effect. The gist of the method:
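Human breast carcinoma MDA-kb2 cells, cultured without CO2, receive compounds alongside 0.5 nM (final) R1881 agonist. After 16 hr at 37C, viability is taken as live-cell protease signal.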

Assay [20] in a line: A CellTox Green Cytotoxicity Assay to monitor cytotoxicity in HEK293 cells - 16 hour (AID 1224888). Note: nearly all actives have a fitted effect of over 35% in size. Put shortly: as §2

Each structure is given as a SMILES string. Values joined by “and” are separate entries in the source; they are usually repeats but may differ in a detail not shown here. Equal entries are not always repeated. Inconclusive results are not listed. Some compounds were tested as several samples or in several runs, with calls that do not always agree. Active and inactive are the calls of the source. Calls come from the whole dose curve; as a rule, active = well fitted curve in the direction sought with a large enough effect in the repeat runs; inconclusive = weak or mixed curves; inactive = no such curve, though single readings can be large; an effect the other way counts as inactive or inconclusive.
% is set by controls: 0 for no effect and ±100 for the full control effect.

Regarding `COc1nc(C)nc(Cl)c1NC1=NCCN1`, the Potency entry in assay [1], in assay [3], in [4], in [5], in assay [6] and in assay [7] was “inactive” each time. Further, the Potency result in assay [8], in assay [9], in assay [10], in assay [11], in assay [12] and in [13] was “inactive” each time. The Potency entry in [14], in [15], in assay [16], in [17] and in [18] was “inactive” each time. Besides, the max response in [2] was 2.57% (inactive).

For the compound `Cc1cccc2n[nH]nc12`, the Potency entry in [1], in [3], in assay [5], in [7], in assay [8] and in assay [9] was “inactive” in each case. Further, the Potency entry in [10], in assay [11], in [12], in [13], in assay [14] and in assay [15] was “inactive” in each case. In addition, the Potency entry in [16] and in [19] was “inactive” in each case. In addition, in assay [2], the max response is -0.386% (inactive). In addition, the Potency entry is “inactive and 38.9 µM (active)” in assay [4]; “inactive and 38.9 µM (active)” in assay [6]; “inactive and 43.6 µM (active)” in assay [17].

With `CC(COc1ccccc1)N(CCCl)Cc1ccccc1` (stereo not drawn), the Potency entry in assay [1], in assay [3], in assay [4], in assay [5], in [8] and in [10] was “inactive” in each case. For the same compound, the Potency result in [12], in [13], in assay [15], in assay [16] and in assay [17] was “inactive” each time. The Potency in assay [2] is 49.5 µM (active) and 49 µM (active); in [6], 55.5 µM (active) and inactive; in [7], 55.5 µM (active); in [9] it was 55.5 µM (active) and 21.3 µM (active); in assay [11], 55.5 µM (active); in [14] it was 49.5 µM (active) and 49 µM (active).

Regarding `CCCC(=O)c1ccccc1`, the Potency entry in assay [1], in [3], in assay [4], in assay [5], in assay [6] and in [7] was “inactive” in each case. Further, the Potency result in [8], in [9], in assay [10], in assay [11], in [12] and in assay [13] was “inactive” throughout. Besides, the Potency entry in assay [14], in assay [15], in assay [16] and in assay [19] was “inactive” throughout. Also, the max response in [2] is 2.03% (inactive).

As for `CCCN[C@H]1CCc2nc(N)sc2C1`, the Potency result in [1], in assay [3], in [4], in assay [5], in [6] and in assay [7] was “inactive” in each case. For the same compound, the Potency entry in [8], in [9], in [11], in assay [12], in assay [13] and in assay [14] was “inactive” each time. For the same compound, the Potency result in [15], in assay [20], in assay [16], in assay [17], in assay [18] and in assay [19] was “inactive” throughout. The max response in assay [2] is -11% (inactive).

In the case of `CC(=O)OCCOCCOCCOC(C)=O`, the Potency entry in assay [1], in assay [3], in assay [4], in assay [5], in [6] and in assay [7] was “inactive” throughout. Also, the Potency entry in assay [8], in assay [9], in [10], in [11], in assay [12] and in assay [13] was “inactive” each time. The Potency result in assay [14], in assay [15], in assay [20], in [16] and in assay [19] was “inactive” throughout. In [2], the max response is 7.9% (inactive) and 19.2% (inactive).

Take `Cc1cc(Cc2cc(C)cc(C(C)(C)C)c2O)c(O)c(C(C)(C)C)c1`: the Potency in assay [1] was 38.9 µM (active); in [2] it was 8.75 µM (active) and 15.5 µM (active); in assay [3], 43.9 µM (active) and 43.6 µM (active); in [4], 39.1 µM (active) and 38.9 µM (active); in assay [5], 49.2 µM (active) and 49 µM (active); in [6], 43.9 µM (active) and 43.6 µM (active). The Potency was 49.2 µM (active) and 43.6 µM (active) in assay [7]; 49.2 µM (active) and 43.6 µM (active) in assay [9]; 43.9 µM (active) and 43.6 µM (active) in assay [11]; 49.2 µM (active) and inactive in [12]; 43.9 µM (active) and 43.6 µM (active) in assay [13]; 12.4 µM (active) and 15.5 µM (active) in assay [14]. Further, the Potency in [15] is 15.6 µM (active) and 19.5 µM (active); in assay [19], 30.8 µM (active). For the same compound, the Potency result in assay [8], in assay [10], in [16] and in assay [18] was “inactive” each time.

With `Cc1cccc([N+](=O)[O-])c1C(=O)O`, the Potency entry in [1], in assay [3], in assay [4], in [5], in assay [6] and in assay [7] was “inactive” in each case. For the same compound, the Potency entry in assay [8], in assay [9], in assay [11], in [12], in assay [13] and in assay [14] was “inactive” in each case. Also, the Potency entry in assay [15], in [20], in [16], in assay [17] and in assay [18] was “inactive” each time. Also, in assay [2], the max response is -0.164% (inactive).

In the case of `CCN1CCCC1CNC(=O)c1cc(S(=O)(=O)CC)c(N)cc1OC` (stereo not drawn), the Potency result in assay [1], in assay [3], in assay [4], in assay [5], in assay [6] and in assay [7] was “inactive” each time. For the same compound, the Potency entry in [8], in [9], in assay [11], in [12], in assay [13] and in [14] was “inactive” in each case. For the same compound, the Potency entry in [15], in [20], in [16], in assay [17], in assay [18] and in assay [19] was “inactive” in each case. Moreover, the max response in assay [2] is 2.04% (inactive).

Turning to `O=C(O)CCc1ccccc1`, the Potency entry in assay [1], in [3], in assay [4], in assay [5], in assay [6] and in assay [7] was “inactive” each time. Besides, the Potency entry in [8], in assay [9], in assay [10], in [11], in assay [12] and in [13] was “inactive” each time. Besides, the Potency result in assay [14], in assay [15], in assay [16], in assay [17] and in assay [18] was “inactive” in each case. Also, the max response in assay [2] is 3.43% (inactive).

As for `C/C=C/c1ccc(OCC)c(O)c1`, the Potency result in [1], in [3], in assay [4], in [5], in [6] and in [7] was “inactive” throughout. Also, the Potency result in assay [8], in [9], in [10], in [11], in assay [12] and in assay [13] was “inactive” in each case. Moreover, the Potency result in assay [14], in assay [15], in [16], in assay [17] and in assay [19] was “inactive” each time. Also, the max response in [2] is -14.3% (inactive) and 2.47% (inactive).
